Source: the supplement of paper PMC8047044
Several values for one entry are separate records, joined by “and”; a condition that tells them apart may be missing. Equal entries are not always repeated.

System: Neuro-2a
Assay: neurite formation score, plate-normalized to DMSO control mean 5.04 (score (0-8 scale)); higher = more or longer neurites
Settings: 1 µM
Procedure: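 Neuro-2a mouse neuroblastoma cells in PLL-coated 96-well plates were pre-treated for 1 h in DMEM(+) with each kinase inhibitor at 1 µM, then switched to serum-free DMEM(-) with inhibitor to induce neurite outgrowth and fixed about 2-3 h later. Three blinded observers scored neurite formation from 0 (no neurites) to 8 (long neurites on almost all cells).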

| SMILES | neurite formation score |
| --- | --- |
| O=C1NC(=O)/C(=C/c2ccc3nccc(-c4ccncc4)c3c2)S1 | 4.14 |
| C[C@@H]1CCN(C(=O)CC#N)C[C@@H]1N(C)c1ncnc2[nH]ccc12 | 4.02 and 4.69 |
| CNc1nc(Nc2cnn(C3CCN(C4COC4)CC3F)c2Cl)ncc1C(F)(F)F (stereo unspecified) | 4.88 |
| COc1cc(CCc2cc(NC(=O)c3ccc(N4CC(C)NC(C)C4)cc3)n[nH]2)cc(OC)c1 (stereo unspecified) | 3.9 |
| Cc1cc(CN2CCN(c3c(Br)cnc4nc(-c5ccc(N6CCN(C)CC6)cc5)[nH]c34)CC2)no1 | 4.47 |
| CCCCCCCCCCCCCCCCCCOP(=O)([O-])OC1CC[N+](C)(C)CC1 [Perifosine] | 4.57 |
